Screen size: about 320,000 compounds; about 2,100 (0.66%) were called active. About 53% were inconclusive and are not listed. The call rests on the fitted dose curve; in most records, active means well fitted inhibition curve with a large enough effect in the signal ratio, with a control signal flat (not every such curve was filed as active); inconclusive means small, poorly fitted or top-dose-only effect, or effect the other way, or a change in a side signal; inactive means flat fitted curve, though single readings scatter; the % refers to the signal ratio. For the sample, actives were picked, then their nearest neighbours and some compounds at random.
Experiment: qHTS Assay for Lipid Storage Modulators in Drosophila S3 Cells;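 on cell number change: cells counted by Cell Tracker Red CMTPX staining in the red channel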; on lipid storage change, negative = inhibition: on the % scale 0 is the no-effect control and ±100 the full control effect
Details: BODIPY lipid droplet fluorescence, 18-24 h, cells fed with added oleic acid; cell number change: measured here: cell count max response; series mostly up to 46.1 µM
Outline: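 Laser-scanning cytometry quantifies lipid droplet accumulation (500–530 nm total intensity; droplet/cell object ratio) in oleic acid-fed (400 uM added) Drosophila S3 cells treated with a concentration series. 20 uM Triacsin C defined 100% inhibition.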
Potency means the concentration at half of the fitted maximal effect.

Q: For `CCN(CC(=O)Nc1ccccc1C(F)(F)F)C(=O)c1ccc(=O)n(Cc2ccccc2)n1`, which Potency is on record?
A: inactive

Q: What about the cell number change of the same compound?
A: 22.5%

Q: Which Potency does the source give for `Cn1cncc1C#Cc1ccc2cc(C3(O)CCCCC3)oc(=O)c2c1` here?
A: inactive

Q: And the cell number change?
A: -13.7%

Q: Which Potency does the source give for `CCOC(=O)C1CCN(Cc2nnc(-c3ccccc3C)o2)CC1` here?
A: inactive

Q: And the cell number change?
A: 14.7%

Q: Which cell number change does the source give for `CCCNS(=O)(=O)c1cccc2cccnc12` here?
A: 2.48%

Q: What about the lipid storage change, negative = inhibition of the same compound?
A: -0.974% [at 9.22 µM] (inactive)

Q: Which Potency does the source give for `CCN1CCN(c2ccccc2NC(=O)C(C)Oc2ccc(C(C)=O)cc2)CC1` (configuration not stated) here?
A: 18.4 µM (active)

Q: And the cell number change?
A: -13.7%

Q: What does the source list for `Cc1[nH]c2ccccc2c1C(c1ccccn1)N1CCC(C(N)=O)CC1` (configuration not stated)?
A: Potency: inactive; cell number change: -13.7%

Q: Which results are given for `NC(=O)Cn1nc([N+](=O)[O-])nc1Oc1ccccc1C(=O)N1CCOCC1`?
A: Potency: 14.6 µM (active); cell number change: -24.1%

Q: With `Cc1cccc(C2NC(c3cccc(C)c3)C([N+](=O)[O-])C(C)(C)C2[N+](=O)[O-])c1` (configuration not stated) as the compound, how does the Potency read?
A: 5.17 µM (active)

Q: What about the cell number change of the same compound?
A: 3.3%

Q: With `Cc1c(OC(C)C(=O)NCc2ccncc2)ccc2c3c(c(=O)oc12)CCC3` (configuration not stated) as the compound, how does the Potency read?
A: inactive

Q: What about the cell number change of the same compound?
A: -1.18%

Q: With `COC(=O)c1c(NC(=O)CN2CCN(C(=O)c3ccco3)CC2)c2c(C)cccc2n1C` as the compound, how does the Potency read?
A: inactive

Q: And the cell number change?
A: -8.93%

Q: Which outcome does the source give for `CCOc1ccc(NC(=O)CSc2nc(=O)n(Cc3cccnc3)c3c2CCC3)cc1` here?
A: inactive [at 0.0737 µM]

Q: Which Potency does the source give for `COc1ccc(N2CCN(CC(=O)c3ccc(Cl)cc3)CC2)cc1` here?
A: 6.51 µM (active)

Q: With `CCCCC(=O)NS(=O)(=O)c1ccc(N=NN2CCOCC2)cc1` as the compound, how does the Potency read?
A: inactive

Q: And the cell number change?
A: -7.29%

Q: For `O=C(CSc1nc2ccccc2[nH]1)N1CCCCC1`, which Potency is on record?
A: inactive

Q: And the cell number change?
A: 1.09%

Q: What does the source list for `CCOc1ccc(S(=O)(=O)N2CCCC(C(=O)NCc3ccncc3)C2)cc1Cl` (configuration not stated)?
A: Potency: 1.03 µM (active); cell number change: 25.2%

Q: With `O=C(O)c1ccc(NS(=O)(=O)c2ccc(N3CCCC3)c([N+](=O)[O-])c2)cc1` as the compound, how does the Potency read?
A: inactive

Q: What about the cell number change of the same compound?
A: 8.51%

Q: For `O=C1/C(=C/c2ccco2)CCC1C1CCCC1` (configuration not stated), which Potency is on record?
A: inactive

Q: And the cell number change?
A: -18.8%

Q: With `Clc1ccc(OCc2nc(-c3ccncc3)no2)c(Cl)c1` as the compound, how does the Potency read?
A: inactive

Q: For `COc1cccc(C2/C(=C(\O)c3c(C)nc4c(C)cccn34)C(=O)C(=O)N2CCCN(C)C)c1` (configuration not stated), which Potency is on record?
A: inactive

Q: And the cell number change?
A: -2.27%

Q: Which results are given for `CCOC(=O)C1=C(N)N2C(=O)C(C)SC2=C(C(=O)OC)C1c1ccccc1OC` (configuration not stated)?
A: Potency: inactive; cell number change: -22.7%

Q: What does the source list for `O=C(Nc1ccc(NC(=O)c2cccs2)cn1)c1ccccc1`?
A: Potency: inactive; cell number change: 8.82%

Q: Which Potency does the source give for `CC1=C(C(=O)N(C)C)C(c2ccc(Cl)c(Cl)c2)NC(=O)N1` (configuration not stated) here?
A: 3.66 µM (active)

Q: What about the cell number change of the same compound?
A: -24.5%

Q: With `CN(Cc1ccco1)c1ncnc2ccc(-c3ccc4c(c3)OCCO4)cc12` as the compound, how does the Potency read?
A: inactive

Q: Which Potency does the source give for `COc1ccc2ccccc2c1/C=N/NC(=O)c1ccc([N+](=O)[O-])cc1` here?
A: inactive

Q: What about the cell number change of the same compound?
A: -15.8%

Q: For `O=S(=O)(NC(=NCCc1ccc(Cl)cc1)c1ccccc1Cl)c1cccs1`, which Potency is on record?
A: inactive

Q: And the cell number change?
A: 1.69%

Q: Which results are given for `O=C(Nc1cccc([N+](=O)[O-])c1)Nc1cccc([N+](=O)[O-])c1`?
A: Potency: inactive; cell number change: -6.97%

Q: With `O=C(O)CCCC(=O)Nc1nc(-c2ccc(F)cc2)cs1` as the compound, how does the Potency read?
A: inactive

Q: With `O=C(NC(Cc1ccccc1)C(=O)O)/C(=C\c1cccc([N+](=O)[O-])c1)NC(=O)c1ccco1` (configuration not stated) as the compound, how does the Potency read?
A: inactive

Q: Which Potency does the source give for `COc1ccccc1NC(=O)c1ccc2snnc2c1` here?
A: inactive

Q: And the cell number change?
A: 5.09%

Q: With `CC(=O)Nc1ccc(Nc2nc(-c3sc(NC(C)=O)nc3C)cs2)cc1` as the compound, how does the Potency read?
A: 20.6 µM (active)

Q: What about the cell number change of the same compound?
A: -25.9%

Q: For `COCCC(=O)N1CCC(Oc2ccc(C(=O)NCc3cc(C)n(C)n3)cc2)CC1`, which Potency is on record?
A: inactive

Q: And the cell number change?
A: -14.5%

Q: With `O=C(COC(=O)c1ccco1)c1ccc(S(=O)(=O)N2CCCCC2)cc1` as the compound, how does the Potency read?
A: inactive

Q: And the cell number change?
A: -13.5%

Q: Which Potency does the source give for `COc1ccc(NC2CCCN(C(=O)c3ccc4nc(C)c(C)nc4c3)C2)cc1OC` (configuration not stated) here?
A: inactive

Q: Which Potency does the source give for `O=C(CC1C(=O)NCCN1Cc1cccc(F)c1)NC1CCCCC1` (configuration not stated) here?
A: inactive

Q: And the cell number change?
A: 13.2%

Q: With `Cc1cc(C)n2c(SCC#N)nnc2n1` as the compound, how does the Potency read?
A: inactive

Q: For `CC(C)Oc1ccc(CNC(=O)Cn2c(=O)c3cccn3c3cccnc32)cc1`, which Potency is on record?
A: inactive

Q: And the cell number change?
A: -16.2%

Q: Which results are given for `O=C1CN(c2nc(-c3cccs3)nc3sc4c(c23)CCCC4)CCN1`?
A: Potency: 1.64 µM (active); cell number change: -27.1%

Q: For `COc1cccc(-c2ncc3ccccc3c2COC(=O)c2ccc(Br)cc2)c1`, which Potency is on record?
A: inactive

Q: What about the cell number change of the same compound?
A: 2.33%

Q: Which Potency does the source give for `O=C1N=C(N2CCN(c3cccc4ccccc34)CC2)S/C1=C/c1cccs1` here?
A: inactive

Q: Which Potency does the source give for `Cn1c(N)c(C(=O)COC(=O)COc2ccccc2C#N)c(=O)n(C)c1=O` here?
A: inactive

Q: What does the source list for `COc1cc(CN(C(=S)NCC(=O)NC2CC2)C2CCCC2)cc(OC)c1OC`?
A: Potency: inactive; cell number change: 4.91%

Q: With `COc1ccc(C2NN=C(c3ccc(C)cc3)S2)cc1` (configuration not stated) as the compound, how does the Potency read?
A: inactive

Q: What about the cell number change of the same compound?
A: 14.2%

Q: Which Potency does the source give for `COc1ccc(C(=O)NCCNc2nc3ccc(C)cc3cc2C#N)cc1OC` here?
A: inactive

Q: For `O=C(CCN1C(=O)/C(=C/c2cccs2)SC1=S)Nc1cccc(C(=O)O)c1`, which Potency is on record?
A: 0.164 µM (active)

Q: What about the cell number change of the same compound?
A: -17.1%

Q: With `Fc1ccc(-c2ccc(/C=N\n3cnnc3)o2)cc1Cl` as the compound, how does the Potency read?
A: inactive

Q: For `COc1ccc(N2CCN(C(=O)CSc3nc4ccccc4c(=O)[nH]3)CC2)cc1`, which Potency is on record?
A: inactive

Q: And the cell number change?
A: -2.61%

Q: What does the source list for `COc1cc2c(cc1OC)C(c1ccc(O)cc1)NCC2` (configuration not stated)?
A: Potency: inactive; cell number change: -6.35%

Q: Which Potency does the source give for `CC(Oc1ccc(C(=O)c2ccccc2)cc1)C(=O)N1CCOCC1` (configuration not stated) here?
A: inactive

Q: For `CC(C)Oc1ccccc1C(=O)NC(CO)C(=O)O` (configuration not stated), which Potency is on record?
A: inactive

Q: What about the cell number change of the same compound?
A: -13.9%

Q: Which Potency does the source give for `O=C(CN1CCN(c2ccc(O)cc2)CC1)Nc1cc(S(=O)(=O)N2CCCCC2)ccc1Cl` here?
A: inactive

Q: And the cell number change?
A: 21%

Q: Which results are given for `Cn1c(SCC(=O)Nc2ccccc2F)nnc1-c1cccs1`?
A: Potency: inactive; cell number change: 14.3%

Q: Which results are given for `COc1ccc(/C=C/c2c(-c3ccc(OC)cc3)oc3cccnc23)cc1`?
A: Potency: inactive; cell number change: -16.2%

Q: Which Potency does the source give for `O=C(NCc1ccco1)C1(c2ccc(Cl)cc2)CCCC1` here?
A: inactive

Q: And the cell number change?
A: 17%

Q: For `Cc1[nH]n(-c2ccc([N+](=O)[O-])cc2)c(=O)c1C=NCC1CCCO1` (configuration not stated), which outcome is on record?
A: inactive [at 9.22 µM]

Q: With `Cc1ccc(NC(=O)OCc2cc(-c3ccccc3)on2)cc1` as the compound, how does the Potency read?
A: inactive

Q: And the cell number change?
A: 4.96%

Q: Which Potency does the source give for `CCC(C)Nc1cc(C)c(C#N)c2nc3ccccc3n12` (configuration not stated) here?
A: inactive

Q: And the cell number change?
A: 5.52%

Q: With `COc1ccc([C@H]2CC(=O)C=C(c3ccc(C)c(F)c3)C2)cc1` as the compound, how does the Potency read?
A: inactive

Q: And the cell number change?
A: -9.27%

Q: For `CCC(C)N(C(=O)Cn1nnc(-c2ccc(F)cc2)n1)C1CCS(=O)(=O)C1` (configuration not stated), which Potency is on record?
A: inactive

Q: And the cell number change?
A: 8.11%

Reference: PubChem BioAssay AID2685 (National Center for Advancing Translational Sciences (NCATS), 2010)
